High-throughput results (PubChem BioAssay)
This is a sample that favours compounds with a hit; in the whole collection about 2.8% have one here.
p-CIP stab down – compounds decreasing mouse p/CIP protein stability | Q05BA5 | F442A p/CIP-EGFP cells, EGFP fluorescence, 16 h | decrease of EGFP signal, % at 10 µM | 290,000 tested, 0.01% active | AID 1984;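 active = EGFP signal decrease of at least 30% at 10 µM or well 3 SD below plate mean, unless failing retest; inactive = the rest, including hits failing retest or dose response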
PolyA inhibitor – inhibitors of polyadenylation in S. cerevisiae; S. cerevisiae SKY197-pL101 polyadenylation reporter, beta-gal luminescence; efflux-impaired pdr1/pdr3 knockout yeast; score 100 = 6 SD above DMSO; activity score, % at 12 µM; 300,000 tested, 0.02% active; AID 1875;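 active = lowest replicate activity score at least 50, where 100 means six control SD above control mean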;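 note: yeast exposed to compound for 9 h at 30 °C; higher score means more reporter readthrough which indicates perturbed polyadenylation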
AHR activator – activates the human aryl hydrocarbon receptor; P35869; AHR-responsive luciferase reporter cells, luminescence; activation, % at 5 µM; 320,000 tested, 2.5% active; in the data active = activation above about 47%
Target sequence (P35869 whole entry, looked up): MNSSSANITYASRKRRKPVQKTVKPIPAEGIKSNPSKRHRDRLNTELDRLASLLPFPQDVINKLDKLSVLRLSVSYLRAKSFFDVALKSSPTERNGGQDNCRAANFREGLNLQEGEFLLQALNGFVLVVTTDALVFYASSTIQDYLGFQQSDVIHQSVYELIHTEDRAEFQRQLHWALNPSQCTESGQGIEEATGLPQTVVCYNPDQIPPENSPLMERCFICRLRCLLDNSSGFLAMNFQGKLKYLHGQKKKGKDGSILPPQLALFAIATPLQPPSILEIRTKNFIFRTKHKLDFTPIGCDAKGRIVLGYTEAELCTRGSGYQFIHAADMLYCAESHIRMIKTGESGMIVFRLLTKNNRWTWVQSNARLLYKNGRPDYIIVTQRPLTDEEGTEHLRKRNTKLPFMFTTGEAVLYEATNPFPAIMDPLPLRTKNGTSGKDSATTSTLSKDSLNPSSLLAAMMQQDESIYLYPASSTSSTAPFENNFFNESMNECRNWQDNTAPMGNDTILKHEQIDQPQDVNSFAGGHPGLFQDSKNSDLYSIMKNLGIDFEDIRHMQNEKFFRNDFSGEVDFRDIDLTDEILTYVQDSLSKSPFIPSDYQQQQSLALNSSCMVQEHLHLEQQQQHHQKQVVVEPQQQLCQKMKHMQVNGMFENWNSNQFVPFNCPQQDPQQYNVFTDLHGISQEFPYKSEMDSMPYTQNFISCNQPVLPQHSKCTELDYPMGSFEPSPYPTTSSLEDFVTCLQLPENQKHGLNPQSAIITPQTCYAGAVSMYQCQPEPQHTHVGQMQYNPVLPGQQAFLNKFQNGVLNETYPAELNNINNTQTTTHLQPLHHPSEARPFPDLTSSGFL
Platelet DG rel – platelet dense granule release activity; human platelet-rich plasma, SFLLRN dense granule ATP release, luminescence; AID 1663; inhibition, %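 (compounds screened at 7.5 µM in platelet-rich plasma)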; 300,000 tested, 0.22% active;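 active = mean replicate score, as percent of positive control, at or above 50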
HIF activator – HIF pathway transcriptional activation; U2OS HRE-luciferase reporter, luminescence; normalized: DMSO 0%, desferrioxamine 100%; activation, % at 7.5 µM (by protocol); 300,000 tested, 0.32% active; AID 1910;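 active = mean activation of at least 10% of the iron chelator positive control signal, with at least half of replicates also reaching 10%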
AHR act confirm – human AHR activation, confirmation | shares compounds with AHR activator | human cells, AHR-responsive luciferase reporter, luminescence | activation, % at 9 µM | 2,300 tested, 87% active | AID 2845; in the data active = activation above about 49%;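 note: HepG2 hepatoma cells carrying a DRE-driven firefly luciferase reporter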
PXR counter – PXR activation, counter-screen for AHR activators | shares compounds with AHR activator | cell-based PXR reporter, luciferase luminescence | activation, % at 11.6 µM | 2,300 tested, 88% active; in the data active = activation above about 11%;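 note: human hepatoma DPX-2 cells expressing full-length human PXR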
Numbers stand for hits; . = inactive; / = no result shown.

SMILES	p-CIP stab down	PolyA inhibitor	AHR activator	Platelet DG rel	HIF activator	AHR act confirm	PXR counter
CN(c1ccccc1)P(=O)(N(C)c1ccccc1)N(C)c1ccccc1	.	.	.	.	.	/	/
O=C(Nc1ccc(OC(F)(F)F)cc1)c1ccc2nccnc2c1	.	.	86	.	.	81	15
Cc1cccc(C)c1NC(=O)C(c1ccc(Cl)cc1Cl)N1CCCCC1 (stereo unspecified)	.	.	.	.	.	/	/
O=C(Nc1ccc(Br)cc1)C1OCCc2ccccc21 (stereo unspecified)	.	.	103	.	/	107	116
COc1cc(NC(=O)c2cc(C)on2)cc(C(=O)Nc2cccc(C(F)(F)F)c2)c1	.	.	130	.	.	106	21
Cc1c(C2N3CC4(C)CN2CC(C)(C3)C4=O)c2ccccc2n1C (stereo unspecified)	.	.	.	.	.	/	/
O=C(Nc1ccc2c(c1)OCO2)c1ccc(Cl)nc1	.	.	88	.	.	149	23
Cc1nc(C(=O)Nc2cc(Cl)ccc2Cl)nn1-c1cc(OC(C)C)c(Cl)cc1Cl	.	.	.	.	.	/	/
Cc1ccc(OCC(=O)N/N=C/c2cccc3cccnc23)cc1	.	.	.	.	.	/	/
O=C(NC1CCCC1)c1c(O)nc2sccn2c1=O	/	.	85	.	.	114	.
O=C(Nc1ccc2c(c1)OCO2)c1ccc(Br)s1	.	.	131	.	.	93	25
O=C(Nc1ccccc1)N1CCc2ccccc2C1	.	.	103.0	.	.	132.4	16.4
CC(CC(=O)N1CCN(S(=O)(=O)c2ccc(Cl)cc2)CC1)n1cncn1 (stereo unspecified)	.	.	.	.	.	/	/
Cc1nc(-c2ccccn2)sc1C(=O)Nc1ccc(Cl)c(Cl)c1	.	.	108.6	.	.	57.1	39.6
C=CCc1c(C)nc(SC)nc1Nc1ccccc1	.	.	104.4	.	.	58.4	104.6
O=C(NCCCn1ccnc1)c1cc(Cl)cc(Cl)c1	.	.	87.2	.	.	73.8	21.5
COc1cccc(-c2cc(C(=O)Nc3cccnc3)c3ccccc3n2)c1	.	.	.	.	.	/	/
Cc1ccccc1-c1nc(-c2ccc(Br)o2)no1	.	.	102.0	.	.	127.0	49.0
CSc1cccc(NC(=O)c2[nH]c(C)c(C(C)=O)c2C)c1	.	.	.	.	.	/	/
Cc1ccc(C(=O)Nc2ccc3c(c2)OCO3)o1	.	.	122	/	.	108	39
CCOC(=O)C(C(=O)N(C)Cc1ccccc1)C1CCCCC1 (stereo unspecified)	.	.	.	.	.	/	/
CCn1nc(C(=O)Nc2cccc(C(F)(F)F)c2)c(Cl)c1Cl	.	.	.	.	.	/	/
C/C(=N/NC(=O)c1cccs1)c1cccs1	.	.	.	.	.	/	/
Cc1cc(N2CCCC2)nc2ccc(NC(=S)NCCCN3CCC(C)CC3)cc12	.	.	.	.	.	/	/
N/C(=N\c1nc2ccccc2o1)NC(=O)c1cccc(Cl)c1	.	.	.	.	.	/	/
SMILES	p-CIP stab down	PolyA inhibitor	AHR activator	Platelet DG rel	HIF activator	AHR act confirm	PXR counter
CSc1cccc(NC(=O)CC2Oc3ccccc3NC2=O)c1 (stereo unspecified)	.	.	.	.	.	/	/
N=C(N)N=Nc1c(O)[nH]c2ccc(Br)cc12	.	.	93.2	.	.	87.9	28.3
COc1ccc(Nc2ncnc3c2oc2ccccc23)cc1	.	.	.	.	.	/	/
Nc1nc(Nc2cccc(F)c2)nc(NCc2ccco2)c1[N+](=O)[O-]	.	.	.	.	.	/	/
O=c1c2ccccc2nc2sc3ccccc3n12	.	/	113	/	/	155	14
Cc1cccnc1NC(=O)Nc1ccc(F)cc1	.	.	.	.	.	/	/
NC(=O)c1nsc(C(=O)N(c2ccc(F)cc2)C(C(=O)NC2CCCC2)c2ccncc2)c1N (stereo unspecified)	.	.	.	.	.	/	/
COc1ccccc1NC(=O)c1nc[nH]c1C(=O)Nc1ccccc1OC	.	.	108	.	.	53	19
O=C(Nc1cccc(-c2csc(Nc3ccc(Cl)cc3)n2)c1)c1cccc(C(F)(F)F)c1	.	.	106	.	.	.	25
Cc1ccc(-c2cc(C(=O)Nc3ccncc3)c3ccccc3n2)cc1	/	.	.	.	.	/	/
